The text below walks through data of PubChem BioAssay AID687016 (The Scripps Research Institute Molecular Screening Center, 2013).

Screen size: about 370,000 compounds; about 2,800 (0.76%) were called active. The full list was thinned out, with actives kept by preference. Values without a mark were called inactive. No stated cut-off is given here; in the data, active means inhibition above about 21%; inactive means the rest.

The target of this test is E3 ubiquitin-protein ligase UHRF1 (Homo sapiens) (UniProt Q96T88). The test is described as follows: UHRF1 methylated DNA binding inhibitors, primary screen, counter-screen for MBD2 inhibitor project, biochemical, TR-FRET, human UHRF1, single concentration (AID 687016).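 Further: UHRF1 SRA domain binding a hemimethylated CpG hairpin DNA probe; 0% = median of test compound wells and 100% = reference inhibitor.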 The settings on record: UHRF1 binding to methylated oligo, at 4.4 µM, stronger effect = higher value. A general note: A counterscreen serves to expose hits that act by an unwanted route or on another target.
E3 ubiquitin-protein ligase UHRF1 (Homo sapiens), sequence (Q96T88 whole entry, looked up, the tested form may be a part): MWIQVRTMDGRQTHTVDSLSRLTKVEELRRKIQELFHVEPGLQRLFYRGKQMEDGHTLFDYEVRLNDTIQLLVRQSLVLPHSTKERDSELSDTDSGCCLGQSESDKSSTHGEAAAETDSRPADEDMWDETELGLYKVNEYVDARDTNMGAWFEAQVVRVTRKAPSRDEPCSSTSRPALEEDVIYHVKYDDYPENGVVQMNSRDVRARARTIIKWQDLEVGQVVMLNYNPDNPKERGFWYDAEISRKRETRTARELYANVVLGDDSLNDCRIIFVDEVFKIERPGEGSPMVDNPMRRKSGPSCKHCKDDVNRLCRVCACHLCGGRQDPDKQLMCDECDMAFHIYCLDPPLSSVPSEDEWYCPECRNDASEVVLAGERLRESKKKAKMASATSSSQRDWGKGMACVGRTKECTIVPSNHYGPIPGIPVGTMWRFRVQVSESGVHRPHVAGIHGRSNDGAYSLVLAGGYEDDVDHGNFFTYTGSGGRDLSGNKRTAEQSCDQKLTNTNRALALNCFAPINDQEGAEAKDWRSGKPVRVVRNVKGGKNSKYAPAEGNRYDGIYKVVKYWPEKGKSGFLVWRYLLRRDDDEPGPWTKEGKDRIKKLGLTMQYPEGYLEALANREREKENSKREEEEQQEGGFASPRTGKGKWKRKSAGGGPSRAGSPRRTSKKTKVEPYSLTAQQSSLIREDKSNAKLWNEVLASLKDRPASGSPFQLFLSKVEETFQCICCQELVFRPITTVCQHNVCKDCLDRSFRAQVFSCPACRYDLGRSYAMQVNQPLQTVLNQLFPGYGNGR
In the case of `Cc1ccc(-c2nc(C3CCCN(S(=O)(=O)c4ccc(Br)s4)C3)no2)cc1` (stereo not drawn), the inhibition was 1.59%.

With `Cc1nc(SCC(=O)NC2CCCCC2C)c(C#N)c(C)c1C` (stereo not drawn), the inhibition was 3.02%. With `COC(=O)[C@H](C(C)C)N1CCc2nnn(Cc3ccc(C)cc3)c2-c2ccccc2S1(=O)=O`, the inhibition is -0.67%. For `CN(C)[C@@H]1C(=O)C(C(N)=O)=C(O)[C@@]2(O)C(=O)C3=C(O)c4c(O)ccc(Cl)c4[C@@H](O)[C@H]3C[C@@H]12`, the inhibition was 35.1% (active). The result for `COc1ccc(CSc2nnc(SCC(=O)Nc3ccccc3C(F)(F)F)s2)cc1` reads 2.07%; that for `O=C(NCCOc1ccccc1F)Nc1ccc(Br)cc1`, 4.11%. Under `CC(C)(COC(=O)Nc1ccccc1)COC(=O)Nc1ccccc1` stands -1.28%. As to `Cc1ccccc1NC(=O)Cn1c(=O)n(CC2CCCO2)c(=O)c2ccccc21` (stereo not drawn), the inhibition is -0.24%. The result for `CC(Cc1cccs1)NC(=O)c1cccc(Cl)c1` (stereo not drawn) reads -1.41%; that for `C=CCN1C(=O)[C@H](CC(=O)N2CCN(C(=O)OCC)CC2)[C@@]2(C(=O)OCC)CCCC=C12`, -2.61%; that for `N#Cc1ccccc1OC[C@@H](O)CN1CCC(C(O)(c2ccccc2)c2ccccc2)CC1`, -2.62%. For the compound `COc1cccc(C2=CC(=O)C[C@H](c3ccc(F)cc3)C2)c1OC`, the inhibition is -0.67%.

Take `COc1ccc(Cl)cc1NC(=O)CCS(=O)(=O)c1ccc(Br)cc1`: the inhibition was 45.2% (active). Under `COC(=O)C1CN(Cc2ccc(F)cc2)CCS(=O)(=O)N1Cc1ccc(Cl)cc1` (stereo not drawn) stands 2.67%. Under `C=CCN1[C@@H](Cc2ccccc2)COc2cccc(N3CCSCC3)c2S1(=O)=O` stands -0.98%; under `COc1ccc(Cc2n[nH]c(=S)n2NC(=O)Nc2ccc(C)cc2)cc1`, -1.17%. The result for `COc1cccc(C(=O)NC(=O)Nc2nc(C)cc(C(F)(F)F)n2)c1` reads 0.01%; that for `C[C@@H]1CN([C@@H](C)CO)S(=O)(=O)c2ccc(C#Cc3cccc(F)c3)cc2O[C@H]1CN(C)S(=O)(=O)c1cn(C)cn1`, 21.5% (active); that for `CC(C)CNc1cccc2c1S(=O)(=O)N(Cc1cn(Cc3ccccc3C(F)(F)F)nn1)Cc1ccccc1O2`, 1.83%.

Regarding `Cc1ccc(S(=O)(=O)n2cnc3ccccc32)c(C)c1`, the inhibition was 8.08%. As to `CN(C)C(=O)c1cccc(-c2cnc3c(NC=O)cc(-c4ccc(C(=O)N5CCOCC5)cc4)cn23)c1`, the inhibition was -6.57%. Under `CC(C)(C)N(CC#CCC(O)(c1ccccc1)C1CCCC1)CCO` (stereo not drawn) stands 24.7% (active); under `CCC(CO)Nc1cccc2c1S(=O)(=O)N(Cc1cn(Cc3ccccc3C(F)(F)F)nn1)Cc1ccccc1O2` (stereo not drawn), 2.09%. Under `COCCCNC(=O)C[C@H]1C[C@@]2(C(=O)OC)C(=C[C@H](C(C)(C)C)O[C@@H]2C)N(Cc2ccc(Cl)cc2Cl)C1=O` stands -1%; under `COc1cccc(Cn2cc(COC(=O)Nc3ccc(F)cc3)nn2)c1`, 0.48%. For `Cc1cc(NS(=O)(=O)c2ccc(NC(=O)CSc3nnc(-c4ccc(C(C)(C)C)cc4)n3Cc3ccco3)cc2)nc(C)n1`, the inhibition was -1.86%. Consider `CC(C)N1CCCCC(NC(=O)c2ccc3ccccc3c2)C1=O` (stereo not drawn), for which the inhibition is -2.66%. Under `CSc1nnc(SCc2nc3sc(C(=O)O)c(C)c3c(=O)[nH]2)s1` stands 32.3% (active); under `COC(=O)CC1CCc2cc(C)cc(C(CC(C)C)NC(=O)[C@H](CC(C)C)NC(=O)OCc3ccccc3)c2O1` (stereo partly drawn), 4.14%; under `COc1ccc(CC(=O)Nc2ccc(-c3nnc(-c4ccc(C)cc4)o3)cc2)cc1`, 22.5% (active).

With `COc1ccc(NS(=O)(=O)c2ccc(C)c(C(=O)NCC(c3cccs3)N3CCOCC3)c2)cc1` (stereo not drawn), the inhibition is 3.98%. Take `COc1ccc(C(=O)N2CCC(C(=O)Nc3ccc(C)cc3)CC2)cc1`: the inhibition was 98.2% (active).

In the case of `CCCC[C@H]1C2CC(OC(=O)NCc3ccccc3)C(C2)[C@H]2CCCCN21` (stereo partly drawn), the inhibition is 2.4%.

Turning to `Cc1cc(=O)[nH]c(SCC(=O)Nc2ccc(Cl)cc2C)n1`, the inhibition is -2.56%.

With `COC(=O)c1c(-c2ccc(C)cc2)csc1N`, the inhibition is 28.4% (active). The result for `S=C(NCc1ccc(Cl)cc1)NC12CC3CC(CC(C3)C1)C2` reads -0.38%. The result for `CC(C)(C)OC(=O)NCCc1ccccc1/C=C/S(=O)(=O)NCc1ccc(F)cc1` reads 3.54%; that for `COc1ccc(Cl)cc1NC(=O)COC(=O)c1ccc(Br)o1`, 0.18%. The result for `C=CCN(Cc1ccc2c(c1)OCO2)C(C#CC1CC1)C(C)(C)C` (stereo not drawn) reads 1.41%; that for `CC(C)(C)C1C/C(=C/c2ccco2)C(=O)/C(=C/c2ccco2)C1` (stereo not drawn), 99.5% (active). As for `CCCC1CCC2(CCCN2CCOC(=O)NCc2ccccc2)CC1` (stereo not drawn), the inhibition is 0.86%.

With `Cc1ccc(NC(=O)Nc2cc(C)nn2-c2ccccc2)cc1`, the inhibition was -0.03%.

Consider `CC(=O)N1CCc2cc(S(=O)(=O)NCCC(=O)N3CCCC3)ccc21`, for which the inhibition was 2.88%. Under `Cc1ccc(NC(=O)Cc2cccc(F)c2)c(S(=O)(=O)N2CCOCC2)c1` stands 0.9%; under `COc1ccc(C(=O)COC(=O)c2ccc([N+](=O)[O-])s2)cc1OC`, 21.7% (active); under `CCN(CC)CCNC(=O)Cn1cnc2sc(C)c(S(=O)(=O)N3CCOCC3)c2c1=O`, 6.01%. The result for `CC(C)CC1C(=O)N(Cc2cn(CC3CCCCC3)nn2)CCS(=O)(=O)N1Cc1ccc(-c2ccc(Cl)cc2)cc1` (stereo not drawn) reads -1.68%. Take `CCN(CC)C(=O)CC[C@H]1CC[C@]2(CCCN(Cc3ccc(Cl)cc3)C2)O1`: the inhibition is -2.85%. Under `CCOC(=O)[C@]12CCCCC/C=C\1N(Cc1ccc(OC)cc1)C(=O)[C@H]2CC(=O)NCCCN1CCCC1=O` stands -0.93%; under `Cc1ccc(C(=O)Cn2cccn2)cc1`, 5.04%; under `Fc1cccc(Cc2c(-c3ccc(Cl)cc3)nc3ccc(Cl)cn23)c1`, 26.5% (active).

Regarding `O=C1OC(NC(=O)c2ccccc2)C(N2CCOCC2)=C1Cl` (stereo not drawn), the inhibition was 0.02%. Under `Cc1cc(Br)cn2c(Cc3ccccc3C(F)(F)F)c(C3CCCCC3)nc12` stands 11.3%.

The inhibition is the drop in the measured response relative to a control, in per cent.
